JMJD2A Tudor inh – blocks the human JMJD2A Tudor domain; 390,000 compounds, 4.4% hits; AlphaScreen JMJD2A-Tudor / H3K4me3 peptide binding; Potency, µM (highest dose often 114 µM), without a hit: top-dose activity change, negative = inhibition, usual class: inhibitors; O75164; AID 504339; note: potency is the fitted concentration of half-maximal effect; % is set by controls: 0 for no effect and ±100 for the full control effect; nearly all actives have a fitted effect of over 50% in size
CtBP-E1A inh – inhibitors of CtBP/E1A interaction | activity change, % (test concentration not listed) | AlphaScreen GST-E1A/His-CtBP binding, 1536-well; active compounds read low | 340,000 compounds, 0.49% hits; in the data active = activity change below about -65%; inconclusive = mostly about -30% to -63%; note: % is set by controls: 0 for no effect and ±100 for the full control effect
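In 5 uL wells, 23 nL compound meets equimolar GST-E1A and His-CtBP (5X stock 125 nM each) for 2 h, 37 °C. Beads (5X, 50 ug/mL) then 1 h, 37 °C, dark.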
BAZ2B block – BAZ2B (human) inhibition; Q9UIF8; AlphaScreen BAZ2B-H3K14Ac peptide displacement; Potency, µM (top dose mostly 114 µM), without a hit: at the top dose activity change, negative = inhibition, most hits filed as inhibitors; 360,000 compounds, 4.4% hits; note: potency is the fitted concentration of half-maximal effect; % is set by controls: 0 for no effect and ±100 for the full control effect; nearly all actives have a fitted effect of over 60% in size
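BAZ2B (50 nM) with biotin-H3(5-23)K14Ac peptide (50 nM) in PBS pH 7.4, 0.01% Tween-20, preformed 30 min, then compound 30 min at room temperature; top concentration 110uM. AlphaScreen streptavidin donor/nickel chelate acceptor beads (10 ug/mL final), 20 min dark, signal read.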
Six1-Eya2 blk – blocks human Six1 binding to Eya2 | AID 651725 | AlphaScreen GST-Six1/His-Eya2 binding, biochemical; active compounds read low | Q15475+O00167 | activity change, % (concentration not given with the values) | 360,000 compounds, 0.56% hits; in the data active = activity change below about -65%; inconclusive = mostly about -30% to -63%; note: % is set by controls: 0 for no effect and ±100 for the full control effect
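Six1/Eya2 binding was read as AlphaScreen signal after compounds were pinned into GST-Six1 plus His-tagged Eya2 (5X stock 250/500 nM) in pH 8.0 Tris/NaCl/TCEP buffer, beads added, then incubated 1 h, 37 C, dark.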
G9a block – blocks human histone lysine methyltransferase G9a; Q96KQ7; G9a H3K9 monomethylation, AlphaScreen, 2 h; Potency, µM (titrated, usually from 102 µM), for inactives: top-dose activity, negative = inhibition, most hits filed as inhibitors; 350,000 compounds, 8.8% hits; AID 504332; note: potency is the fitted concentration of half-maximal effect; % is set by controls: 0 for no effect and ±100 for the full control effect; nearly all actives have a fitted effect of over 75% in size
Target sequence (Q96KQ7 913-1193 limits assumed): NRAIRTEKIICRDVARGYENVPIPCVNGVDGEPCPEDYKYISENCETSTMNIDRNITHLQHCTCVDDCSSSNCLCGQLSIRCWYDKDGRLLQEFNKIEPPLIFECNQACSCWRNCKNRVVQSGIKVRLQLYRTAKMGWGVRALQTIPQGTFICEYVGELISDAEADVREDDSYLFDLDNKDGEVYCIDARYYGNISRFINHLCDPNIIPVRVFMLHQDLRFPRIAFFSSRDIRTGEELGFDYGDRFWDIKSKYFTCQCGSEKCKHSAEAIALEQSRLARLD
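Compounds were preincubated with 20 nM G9a for 15 min, after which biotinylated H3K9 peptide (500 nM) and SAM (20 uM) started a 2 h room-temperature reaction. Monomethylated product was quantified by antibody-based AlphaScreen chemiluminescence.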
HP1b chromo inh – inhibitors of HP1-beta chromodomain binding to methylated histone tails | P83916 | AlphaScreen HP1-beta / biotin-H3K9me3 peptide binding | Potency, µM (series often up to 114 µM), for the others: top-dose activity change, negative = inhibition, hits mostly inhibitors | 390,000 compounds, 0.56% hits; note: potency is the fitted concentration of half-maximal effect; nearly all actives have a fitted effect of over 70% in size
Target sequence (P83916 whole entry, looked up): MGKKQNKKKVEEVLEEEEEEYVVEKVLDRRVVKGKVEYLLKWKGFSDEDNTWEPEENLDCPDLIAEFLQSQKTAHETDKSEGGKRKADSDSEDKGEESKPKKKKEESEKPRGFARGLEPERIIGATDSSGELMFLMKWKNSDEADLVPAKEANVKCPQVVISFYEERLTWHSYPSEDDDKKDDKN
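HP1-beta protein (50 nM final) preincubated 30 min at room temperature with biotinylated H3(1-18)K9me3 peptide (50 nM) in PBS pH 7.4, 0.01% Tween-20, then compound added for 30 min. AlphaScreen streptavidin donor/nickel chelate acceptor beads (10 ug/mL final), 30 min dark, luminescence read.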
Active calls of the source: *; ? = inconclusive; nt = no result shown; [ ] = dose if it differs, or a comment. Hits are enriched below; roughly 10% of the tested compounds scored in any of these assays. Unless noted, calls come from the whole dose curve; as a rule, active = well fitted inhibition curve with a large enough effect; inconclusive = small, poorly fitted or top-dose-only effect; inactive = no such curve, though single readings can be large or run the other way.

SMILES | JMJD2A Tudor inh | CtBP-E1A inh | BAZ2B block | Six1-Eya2 blk | G9a block | HP1b chromo inh
CC(=O)c1cccc(NC(=O)Cn2ccn3nc(-c4ccccc4)cc3c2=O)c1 | -4% | nt | -2% | nt | 16%[59 µM] | 10%
COc1ccc(-c2nc3ccccc3s2)cc1NC(=O)COc1cccc(C)c1 | -7% | nt | -11% | nt | 10%[59 µM] | 27%
COc1ccc(Nc2ccc(S(=O)(=O)N3CCCCCC3)cc2[N+](=O)[O-])cc1 | 6.3µM* | -66* | 10µM* | ? | 11µM* | 25µM*
O=C(NC1CCCc2ccccc21)c1cc(Cl)ccn1 (configuration not stated) | 30% | 9 | 2% | 0 | 25µM* | 3%
COc1ccc(NC(=O)CN(C)C(=O)C2CC(=O)N(CCc3ccc(OC)c(OC)c3)C2)cc1 (configuration not stated) | 9% | 5 | nt | -8 | nt | 34%
Cc1ccc(C(=O)NC(=S)N(C)Cc2ccccc2)cc1 | -22% | nt | nt | -3 | nt | 55%
Cc1cc(C)c2c(=O)cc(C(=O)NCCc3ccc(S(N)(=O)=O)cc3)oc2c1 | 2% | nt | -14% | nt | 4%[59 µM] | 44%
CCOc1ccc(CNC(=O)c2cnc3c(C)cccn3c2=O)cc1 | 7% | nt | -1% | nt | 4%[59 µM] | 34%
COCCCN1CN(S(=O)(=O)c2cccs2)c2nc3ccccc3nc21 | -14% | 1 | -6% | 9 | 13µM* | 24%
CC(C)c1ccc(NC(=O)COC(=O)CC2CCCC2)cc1 | 26% | 2 | nt | 18 | nt | 87%
COCCOC(=O)C1=C(C)NC(=O)NC1c1cn(-c2ccccc2)nc1-c1ccccc1 (configuration not stated) | -14% | nt | 1% | nt | -3%[59 µM] | 35%
O=C(Nc1nc2ccccc2s1)c1ccc([N+](=O)[O-])o1 | -4% | nt | 1% | -4 | 4% | 61%
CC(=NNc1nc2ccccc2o1)c1ncccn1 | 10µM* | 0 | nt | -90* | nt | -1%
OC(COc1ccc2c(c1)OCO2)CN1CCCC1 (configuration not stated) | -21% | 1 | -11% | 0 | 4% | 18%
CCOC(=O)CSc1nnc2n(-c3ccccc3)c(=O)c3c4c(sc3n12)COC(C(C)C)C4 (configuration not stated) | -2% | nt | 0% | nt | -30%[59 µM] | 51%
CCCCCOc1ccc(Br)cc1/C(C)=N/NC1=NCCN1 | -5%[11.4 µM] | -15 | -24% | -11 | 8.9µM* | 12%
COc1cc(/C=C/C(=O)Nc2cc(S(=O)(=O)N3CCOCC3)ccc2N2CCCC2)cc(OC)c1OC | -31% | 0 | -29% | -1 | 10µM* | ?
COc1ccc(C(NC(C)=O)c2cc(Cl)c3cccnc3c2O)cc1 (configuration not stated) | ? | -93* | ? | -83* | -10%[0.501 µM] | 58%
CC(C)NC(=O)/C(=C/c1ccco1)c1ccccc1 | -9% | 0 | -7% | 6 | nt | 10%
CN1CCN(c2ncc3nc(CCc4ccccc4)c(=O)n(CCC#N)c3n2)CC1 | nt | nt | nt | nt | -1%[12.7 µM] | nt
CC(C)(C)c1cc(CNC2CS(=O)(=O)C[C@@H]2O)cc(C(C)(C)C)c1O (some centres not stated) | -23% | -1 | ? | 3 | 18µM* | 38%
Cc1ccc(C(=O)c2oc3ccccc3c2NC(=O)COc2ccccc2C)cc1 | 3% | nt | 3% | nt | 23%[59 µM] | 38%
Cc1ccc2sc(NNC(=O)c3cc(=O)c4ccccc4o3)nc2c1C | 56µM* | -3 | 50µM* | -14 | 7.1µM* | ?
CN(CC(=O)Nc1cccc(F)c1)C(=O)c1cc(-c2cccs2)nn1-c1ccccc1 | -23% | 0 | ? | 0 | 50µM* | 14%
CCOC(=O)CN1NC2(CCC(C)CC2)NC1=S (configuration not stated) | 28µM* | 1 | ? | 4 | 25µM* | 33%
SMILES | JMJD2A Tudor inh | CtBP-E1A inh | BAZ2B block | Six1-Eya2 blk | G9a block | HP1b chromo inh
Cc1ccc(CN2CCSc3ccc(C(=O)N4CCN(c5ccccc5)CC4)cc32)cc1 | ? | nt | -16% | nt | 18µM* | 0%
O=C(Nc1cccc(S(=O)(=O)NC2=NCCC2)c1)c1cc(Cl)ccc1[N+](=O)[O-] | -12% | 5 | -31% | 3 | 50µM* | 16%
O=C(CNc1cccc2ccccc12)N/N=C/c1ccc([N+](=O)[O-])cc1 | -2% | 2 | -2% | 2 | 8.9µM* | 37%
CC(C)(C)NC(=O)CCN(/N=C/c1ccc([N+](=O)[O-])o1)C1=NS(=O)(=O)c2ccccc21 | -11% | -74* | 3% | -88* | 2%[59 µM] | 7%
COc1ccc(CCN(C)CCCN2CC(c3ccccc3)CC2=O)cc1OC (configuration not stated) | 25µM* | 1 | ? | 1 | 50µM* | -9%
O=C(/C=C/c1cc(Br)ccc1F)OCC(=O)N1CCCC1 | -13% | -6 | -2% | ? | ? | 14%
CC(=O)NC1CC(=O)N(c2ccc3c(c2)OCCO3)C1 (configuration not stated) | -5% | nt | -14% | nt | -6%[59 µM] | 25%
CCC(=O)N1c2ccccc2CC1C(=O)NCCN1CCN(c2cccc(C)c2C)CC1 (configuration not stated) | -24% | nt | -25% | nt | 2%[59 µM] | -2%
Cc1c(C(=O)Nc2nc(-c3ccc(F)cc3)ns2)oc2ccc(Cl)cc12 | -22% | nt | 0% | nt | ? | 4%
COc1ccc(CCNC(=O)CCn2c(=O)c3ccccc3n(Cc3ccccc3)c2=O)cc1OC | -4% | nt | -4% | nt | 0%[59 µM] | 20%
Fc1ccc(-c2nn(-c3ccc(Cl)cc3)c3c2cnc2ccc(F)cc23)cc1 | 10% | nt | 1% | nt | -2%[12.7 µM] | 23%
CC1(C)Cc2c(c(N3CCOCC3)nc3sc(C(=O)N4CCCCC4)c(N)c23)CO1 | ? | -2 | -36% | -3 | 4.5µM* | 27%
COc1ccc(-c2noc(-c3ccc(NCc4ccco4)c([N+](=O)[O-])c3)n2)cc1OC | -8% | nt | -11% | nt | -9%[59 µM] | 18%
N#CCSc1ccccc1NC(=O)COc1ccc(-c2nnco2)cc1 | -19% | -10 | ? | -11 | 16%[59 µM] | 42%
O=C(Cn1nc(C(=O)O)c2ccccc2c1=O)NCC1CCCO1 (configuration not stated) | -4% | 1 | 3% | 7 | 71µM* | 11%
CCCOc1ccc(/C=C/C(=O)Nc2ccc([N+](=O)[O-])cc2)cc1 | -25% | -15 | 5% | -12 | -2% | 8%
O=C(CN1C(=O)/C(=C/c2ccccc2F)SC1=S)NC1C=CS(=O)(=O)C1 (configuration not stated) | -11% | -1 | -32% | -5 | nt | 50%
Cc1ccc(N2CC(NC(=O)C3CCCC3)CC2=O)cc1 (configuration not stated) | -16% | nt | -7% | nt | 2%[59 µM] | 24%
COc1cc(-c2ccc3ncnc(NCc4ccc(C)o4)c3c2)cc(OC)c1OC | 50µM* | nt | nt | nt | nt | nt
O=C(OC(c1ccccc1)c1nccc2ccccc12)c1cc([N+](=O)[O-])cc([N+](=O)[O-])c1 (configuration not stated) | ? | ? | ? | ? | 10µM* | ?
O=C(Nc1ccc(NC(=S)NC(=O)c2cccs2)cc1)c1ccco1 | -23% | -4 | -31% | -12 | 50µM* | 18%
